Measurements from PubChem BioAssay AID504850 (National Center for Advancing Translational Sciences (NCATS), 2011).
Hit rate of the full screen: of about 2,300 compounds, about 1,200 (52%) were called active. Roughly 34% stayed inconclusive and do not appear here. Calls come from the whole dose curve; as a rule, active = well fitted inhibition curve with a large enough effect; inconclusive = small, poorly fitted or top-dose-only effect, or effect the other way; inactive = no such curve, though single readings can be large or run the other way. So high a share suggests a set chosen from earlier hits. The list shows a part of the results.

Assay: Confirmation screen for delayed death inhibitors of the malarial parasite plastid, 48 hour incubation; note: nearly all actives have a fitted effect of over 65% in size
Conditions: P. falciparum-infected erythrocytes, luciferase growth; series mostly up to 28.7 µM
Description: The goal of this screen is to discover new antimalarial compounds that act by inhibiting the development of the apicoplast in the malarial parasite Plasmodium falciparum. The biochemical processes that make this organelle essential for erythrocytic stage parasites are not well understood. However, antibiotics, such as azithromycin and tetracycline, which target the apicoplast translational machinery, have a potent antimalarial effect. […] We have developed a cell-based assay that measures parasite growth based on the expression of an integrated copy of a firefly luciferase reporter. To detect small molecules that cause this "delayed death phenotype, erythrocytes infected with the luciferase-expressing parasites were incubated with compounds for either one or two generations, corresponding to 48 and 96 hours, respectively. Compounds that inhibit parasite growth in the second generation, but not the first, should be enriched in antimalarials that target the apicoplast. Growth inhibition is detected by a decrease in luciferase activity. MLPCN Grant: R21 NS059500 Assay Provider: David Fidock and Eric Ekland, Columbia University Keywords: NIH Roadmap, MLPCN, MLI, MLSMR, qHTS, NCGC, qHTS, malaria, luciferase, viability
Four microliters of culture medium (RPMI 1640 with 0.5% w/v Albumax (GIBCO), 24 mM sodium bicarbonate and 10 ug/mL gentamycin) were dispensed by a Multi-drop Combi into white solid 1536-well plates (Grenier) and 23 nL compound was added by a pin tool. Four microliters of infected erythrocytes (2% hematocrit, 0.1% parasitemia final concentration) in culture medium were dispensed and the plates incubated for 48 hours at 37 C in 5% CO2. Two microliters of luciferase detection reagent was added and luminescence was detected by a ViewLux (PerkinElmer) reader.
Potency is the fitted concentration of half-maximal effect.

Row | Compound | Potency
1 | COc1cc2cc(CN(Cc3cccs3)C(=S)Nc3ccc(C)cc3)c(=O)[nH]c2cc1OC | 10 µM (active)
2 | CC(C)NC(=S)N/N=C/c1sc(N2CCCCC2)nc1-c1cccs1 | 6.31 µM (active)
3 | NNc1nc(-c2ccccc2Cl)c2cc(Br)ccc2n1 | 11.2 µM (active)
4 | CCC(=O)c1ccc(N2CCN(C(=O)c3cc([N+](=O)[O-])ccc3N3CCN(C)CC3)CC2)c(F)c1 | 10 µM (active)
5 | CC(C)(C)c1cc(C(=O)NNc2cccc(Cl)c2)n(Cc2ccccc2)n1 | 12.6 µM (active)
6 | COc1cc(/C=N/NC(=O)c2cc(-c3ccccc3OC(C)C)nc3ccccc23)ccc1O | 14.1 µM (active)
7 | O=C(C[n+]1ccccc1)Nc1ccc(Cl)c([N+](=O)[O-])c1 | 12.6 µM (active)
8 | Cc1ccc(S(=O)(=O)Nc2cccc3ncccc23)s1 | 5.01 µM (active)
9 | O=C(Nc1nnc(SCC(=O)N2CCCC2)s1)C1CC(=O)N(c2ccc(F)cc2)C1 (stereo unspecified) | 11.2 µM (active)
10 | COC(=O)COc1ccc(S(=O)(=O)NCCC2=CCCCC2)cc1Cl | inactive
11 | Cc1ccc(-c2nc(CSc3nc4ccccc4c(=O)n3CCO)cs2)cc1 | inactive
12 | CN(C(=O)CN1C(=O)CCSc2ccc(S(=O)(=O)N3CCCC3)cc21)c1ccccc1 | 11.2 µM (active)
13 | O=C(c1ccc(Cl)cc1)C(Cn1cncn1)C(Sc1ccccc1)c1ccccc1 (stereo unspecified) | 14.1 µM (active)
14 | COc1cc(OC)c2c(-c3cccc(-c4cccc(N)c4)c3)cc(=O)oc2c1 | 10 µM (active)
15 | O=C(/C=C/c1cccs1)Nc1sc2c(c1C(=O)O)CCCC2 | inactive
16 | Oc1ccc(-c2n[nH]c(=S)n2-c2ccc3c(c2)OCCO3)c(O)c1 | 0.708 µM (active)
17 | O=C(CSc1nnc(COc2ccccc2)n1-c1ccccc1)c1cccs1 | 14.1 µM (active)
18 | CCCCNC(=O)c1ccc(CS(=O)(=O)c2cccc(C(F)(F)F)c2)o1 | inactive
19 | COc1nc(NC(=O)c2ccc(F)cc2)nc(OC)c1-c1ccccc1 | 12.6 µM (active)
20 | CCCCN(C)C(=O)C1CCC(CNS(=O)(=O)c2ccc3c(c2)CC(C)N3C(=O)C2CC2)CC1 (stereo unspecified) | 12.6 µM (active)
21 | Cc1c(C)n2c(SCC(=O)Nc3ccc4c(c3)OCCO4)nnc2[nH]c1=O | 4.47 µM (active)
22 | Cn1nc(CC(=O)Nc2ncc(Br)s2)c2ccccc2c1=O | 11.2 µM (active)
23 | C=CCNC(=O)c1onc(CSc2ccc(Cl)cc2)c1C(=O)O | inactive

Row | Compound | Potency
24 | Cc1[nH]c(C)c(C(=O)/C=C/c2ccc([N+](=O)[O-])cc2)c1C | 12.6 µM (active)
25 | COc1ccc(/C=C/C(=O)c2ccc(NS(=O)(=O)c3ccc(C)cc3)cc2)cc1O | 7.94 µM (active)
26 | Clc1ccc2nc(-c3ccccn3)c(Nc3ccc4c(c3)OCO4)n2c1 | 11.2 µM (active)
27 | Cc1cccc(C)c1N1CCN(C(=O)c2ccc3c(c2)OCO3)CC1 | 15.8 µM (active)
28 | Cc1onc(-c2c(F)cccc2Cl)c1-c1nnc(-c2ccc(C(F)(F)F)cc2)o1 | 5.62 µM (active)
29 | O=C(N/N=C/C(Cl)=C\c1ccccc1)c1cccs1 | 5.01 µM (active)
30 | COCCN(C(=S)Nc1ccc(OC)c(Cl)c1)C1CCN(C(C)C)CC1 | 14.1 µM (active)
31 | Cc1ccc(S(=O)(=O)C2(C(=O)N3CCCCCC3)CC2)cc1 | inactive
32 | O=C(/C(=C/c1ccc(Cl)cc1)c1nc2ccccc2[nH]1)c1ccccc1 | 1.41 µM (active)
33 | CCCc1cc(NCc2ccccn2)n2nc(C)c(-c3ccccc3)c2n1 | 5.62 µM (active)
34 | CC1(CCc2ccc3c(c2)OCO3)NCCc2c1[nH]c1ccccc21 (stereo unspecified) | 8.91 µM (active)
35 | Cc1cccc[n+]1CC(=O)c1ccc(NC(=O)c2ccccc2)cc1 | 7.94 µM (active)
36 | CC(=O)c1ccc(NC(=S)Nc2ccc3cn[nH]c3c2)cc1 | inactive
37 | Cc1c(Cl)cccc1NC(CC(=O)c1ccccc1)C(=O)O (stereo unspecified) | inactive
38 | CCC(=O)N1CCN(c2ccc(NC(=O)c3ccc([N+](=O)[O-])o3)cc2Cl)CC1 | 12.6 µM (active)
39 | COc1cccc(S(=O)(=O)NCc2ccc(C(=O)NCc3ccccn3)cc2)c1 | inactive
40 | COc1ccc(C)cc1N(CC(=O)Nc1ccc(S(=O)(=O)N2CCCC2)cc1)S(C)(=O)=O | 15.8 µM (active)
41 | CCCCCCCNC(=O)C1(CC2CC(c3ccc(Cl)cc3)=NO2)CCN(C(=O)C2CCCC2)CC1 (stereo unspecified) | 14.1 µM (active)
42 | CCOc1ccccc1CNC(=O)CN1C(=O)CSc2ccc(S(=O)(=O)N3CCOCC3)cc21 | 10 µM (active)
43 | COc1ccc(CCN2CCCn3c2nc2c3c(=O)n(Cc3ccccc3F)c(=O)n2C)cc1OC | 5.01 µM (active)
44 | CCCn1cc(S(=O)(=O)c2ccc(Cl)cc2)c(=O)c2cc(OC)ccc21 | 12.6 µM (active)
45 | O=C(Cn1c(=O)c(=O)n(Cc2ccccc2)c2ccc(Cl)cc21)Nc1cccc(F)c1 | 15.8 µM (active)
46 | COc1cc(CN2CCN(S(=O)(=O)c3ccccc3)CC2)cc(OC)c1OC | 3.16 µM (active)

Row | Compound | Potency
47 | O=C(NC1CCCC1)c1ccc([N+](=O)[O-])s1 | 14.1 µM (active)
48 | O=C(NNc1nc(-c2ccccc2)cs1)c1ccco1 | 2.24 µM (active)
49 | Cc1cccc(NC(=O)C(C)Sc2nc3ccccc3c(=O)n2CCCN2CCOCC2)c1 (stereo unspecified) | 12.6 µM (active)
50 | O=C(C[n+]1cccc(CNC(=O)c2ccc(OC(F)F)cc2)c1)Nc1ccc(SC(F)F)cc1 | 5.62 µM (active)
51 | O=C(CSc1nc(-c2ccccc2)cs1)Nc1cccc([N+](=O)[O-])c1 | inactive
52 | O=C(C#Cc1ccccc1)Nc1cccc(F)c1 | 7.94 µM (active)
53 | COC(=O)C1=C(C)N(CC2CC2)C(=NCc2cc(OC)c(OC)c(OC)c2)N[C@H]1c1ccccc1 | 12.6 µM (active)
54 | O=C(CCl)Nc1cccc2ncccc12 | 4.47 µM (active)
55 | COc1cc(CNC(=O)CCn2nc(C)c3c(C)n(-c4ccccc4)nc3c2=O)cc(OC)c1OC | 12.6 µM (active)
56 | CC(=O)/C=C/c1ccc2ccccc2n1 | 12.6 µM (active)
57 | COC(=O)c1ccc(NC(=O)c2cccc(NC(=O)c3ccccc3)c2)cc1 | 8.91 µM (active)
58 | O=C(CCl)NCc1c(Cl)cccc1-n1cccc1 | 12.6 µM (active)
59 | O=C(Nc1ccccc1)c1cccc(S(=O)(=O)NCc2ccco2)c1 | inactive
60 | C=C(C)n1c(=O)n(Cc2ccccc2C)c2ccccc21 | 12.6 µM (active)
61 | O=C(C[C@H]1C(=O)N(Cc2ccccc2)C[C@@H]1Cc1ccccc1)Nc1ccccc1 | 11.2 µM (active)
62 | Clc1ccc2nnnc(-c3ccccc3)c2c1 | 3.98 µM (active)
63 | COc1cc(NCc2ccc3nc(N)nc(N)c3c2C)cc(OC)c1OC | 0.316 µM (active)
64 | CCN(CC)S(=O)(=O)c1ccc(N2CCOCC2)c(NC(=O)C2CSC3(C)CCC(=O)N23)c1 (stereo unspecified) | 14.1 µM (active)
65 | CCOC(=O)C1CCCCN1Cc1cccc(OCc2ccccc2)c1 (stereo unspecified) | 14.1 µM (active)
66 | Cc1cc(C)nc(SCc2nnc(SCC(=O)Nc3nc(-c4ccccc4)cs3)n2C)n1 | 14.1 µM (active)
67 | Cc1nn(-c2ccccc2)c(N2CCCC2)c1/C=N/NC(=O)c1ccccc1O | 5.01 µM (active)
68 | COc1cc(/C=C2\COC/C(=C\c3cc(OC)c(OC)c(OC)c3)C2=O)cc(OC)c1OC | 2.82 µM (active)
69 | O=C(c1cccc(Cl)c1)c1nn(-c2ccccc2)c(=O)cc1C(F)(F)F | 12.6 µM (active)

Row | Compound | Potency
70 | CCc1nc(SCC(=O)Nc2ccc(N(C)C)cc2)n[nH]1 | inactive
71 | CCCCCCCCCC[n+]1cccc2c3ccccc3ccc21 | 0.891 µM (active)
72 | O=C(Nc1ccccc1F)c1ccc(CN2CCN(c3ccccc3)CC2)cc1 | inactive
73 | Cc1cc(F)ccc1S(=O)(=O)Nc1ccccc1C(=O)Nc1ccccc1-c1nc2ccccc2[nH]1 | 5.62 µM (active)
74 | CC(=O)Nc1sc(C)c(C)c1C(=O)OCC(=O)N(CC(C)C)C1CCS(=O)(=O)C1 (stereo unspecified) | 12.6 µM (active)
75 | COc1ccccc1N1CCN(C(=O)c2noc(C(C)C)c2[N+](=O)[O-])CC1 | 10 µM (active)
76 | Cc1ccccc1C1c2[nH]c3ccccc3c2CCN1Cc1cccn1-c1ncccn1 (stereo unspecified) | 12.6 µM (active)
77 | CC(Oc1ccc(Br)cc1)C(=O)N1CCN(c2ccccn2)CC1 (stereo unspecified) | 15.8 µM (active)
78 | CCS(=O)(=O)c1nc(S(=O)(=O)c2ccc(C)cc2)c(N2CCC3(CC2)OCCO3)s1 | 12.6 µM (active)
79 | COc1ccc(NC(=O)N2CCCc3cc(C)ccc32)c(OC)c1 | 14.1 µM (active)
80 | COC(=O)c1ccc(Sc2nnnn2-c2ccccc2)c([N+](=O)[O-])c1 | 11.2 µM (active)
81 | O=C(NNc1ccnc2cc(Cl)ccc12)C1CCCCC1 | 0.891 µM (active)
82 | C=C1c2c(Cl)ccc(O)c2C(O)=C2C(=O)[C@@]3(O)C(O)=C(C(N)=O)C(=O)[C@@H](N(C)C)[C@@H]3[C@@H](O)[C@H]12 | 4.47 µM (active)
83 | CCC1=C/C(=C/c2sc3ccccc3[n+]2CC)CC(C)(C)C1 | 5.62 µM (active)
84 | Cc1cc(NC(=O)COC(=O)c2ccccc2S(=O)(=O)N(C)c2ccccc2)no1 | 8.91 µM (active)
85 | C[C@H]1[C@@H](OC(=O)CCC(=O)O)OC2OC3(C)CC[C@H]4[C@H](C)CC[C@@H]1[C@@]24OO3 (stereo partly specified) | 0.0398 µM (active)
86 | Cc1nc([N+](=O)[O-])c(Br)n1CC(=O)c1ccc(Cl)cc1 | 10 µM (active)
87 | COc1ccc2nc3cc(Cl)ccc3c(Nc3cc(C(C)C)c(O)cc3C)c2c1 | 0.0224 µM (active)
88 | COc1ccccc1OCC(=O)Nc1cc(Cl)ccc1Oc1ccccc1 | inactive
89 | Cc1nnnn1/C(=C\c1ccccc1)C(=O)OCC(=O)N1CC2(C)CC1CC(C)(C)C2 (stereo unspecified) | 12.6 µM (active)
90 | COc1ccc(N2CCN(C3CCCN(Cc4ccc(F)cc4)C3)CC2)cc1 (stereo unspecified) | 11.2 µM (active)
91 | CCCNC(=O)COC(=O)c1ccccc1C(=O)c1ccc(Cl)c([N+](=O)[O-])c1 | 12.6 µM (active)
